Source: article PMC7862700, “An all-to-all approach to the identification of sequence-specific readers for epigenetic DNA modifications on cytosine”

Tests used:
Assay in all cases: DAPPL (digital affinity profiling via proximity ligation, sequencing); 10 mM Tris-HCl pH 7.5, 50 mM NaCl, 1 mM DTT, 4% glycerol, room temperature, 30 min; GST-TFs on glutathione beads, 16-mer random dsDNA library, 0.1% formaldehyde crosslink after washing; high values mean tight binding
Details in all cases: protein: recombinant; tags: N-terminal GST; dsDNA, one strand shown
[1] = biological target: T1, FLI1 (Homo sapiens, UniProt Q01543 1-452)
T1 sequence: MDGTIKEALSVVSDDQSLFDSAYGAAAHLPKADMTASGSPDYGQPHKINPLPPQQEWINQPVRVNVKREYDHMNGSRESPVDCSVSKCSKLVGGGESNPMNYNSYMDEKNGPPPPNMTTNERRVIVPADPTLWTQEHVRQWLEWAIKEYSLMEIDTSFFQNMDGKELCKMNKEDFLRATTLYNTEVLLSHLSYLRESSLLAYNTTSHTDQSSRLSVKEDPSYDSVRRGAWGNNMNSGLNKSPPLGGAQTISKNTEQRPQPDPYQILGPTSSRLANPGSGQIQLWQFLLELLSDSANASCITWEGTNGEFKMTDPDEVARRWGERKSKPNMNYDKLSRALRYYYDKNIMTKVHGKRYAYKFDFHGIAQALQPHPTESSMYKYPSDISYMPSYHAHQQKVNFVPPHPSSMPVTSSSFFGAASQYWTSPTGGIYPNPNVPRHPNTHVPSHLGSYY
In short: (§1)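 Sequencing on an Illumina NextSeq500 followed washing, crosslinking with 0.1% formaldehyde, proximity ligation (BsaI/T4 ligase, 1 h, 37 °C) and PCR amplification of pools that had been incubated for 30 min at room temperature with 200 nmole of a random double-stranded 16-mer DNA library in Tris/NaCl/DTT/glycerol buffer. Each pool held DNA-barcoded human transcription factors, expressed in yeast as GST fusions and captured on glutathione beads, plus a tag-only sample. Binding signal is a hexamer's read frequency for a factor divided by its frequency in the tag-only sample.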

[2] = biological target: T2, ELK1 (Homo sapiens, UniProt P19419 1-428)
T2 sequence: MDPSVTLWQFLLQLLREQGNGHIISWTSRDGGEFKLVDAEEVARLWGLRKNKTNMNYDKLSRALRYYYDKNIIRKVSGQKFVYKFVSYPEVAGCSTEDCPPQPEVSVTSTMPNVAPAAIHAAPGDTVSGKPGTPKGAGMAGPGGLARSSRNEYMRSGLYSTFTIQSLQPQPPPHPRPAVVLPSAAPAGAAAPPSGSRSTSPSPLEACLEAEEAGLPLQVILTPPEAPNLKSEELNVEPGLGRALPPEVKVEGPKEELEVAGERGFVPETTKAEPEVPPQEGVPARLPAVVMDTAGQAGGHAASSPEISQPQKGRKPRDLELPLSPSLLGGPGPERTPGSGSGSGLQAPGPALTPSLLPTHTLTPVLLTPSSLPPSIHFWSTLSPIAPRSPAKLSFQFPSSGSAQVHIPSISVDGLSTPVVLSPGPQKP
In short: as §1

[3] = biological target: T3, GABPA (Homo sapiens, UniProt Q06546 1-454)
T3 sequence: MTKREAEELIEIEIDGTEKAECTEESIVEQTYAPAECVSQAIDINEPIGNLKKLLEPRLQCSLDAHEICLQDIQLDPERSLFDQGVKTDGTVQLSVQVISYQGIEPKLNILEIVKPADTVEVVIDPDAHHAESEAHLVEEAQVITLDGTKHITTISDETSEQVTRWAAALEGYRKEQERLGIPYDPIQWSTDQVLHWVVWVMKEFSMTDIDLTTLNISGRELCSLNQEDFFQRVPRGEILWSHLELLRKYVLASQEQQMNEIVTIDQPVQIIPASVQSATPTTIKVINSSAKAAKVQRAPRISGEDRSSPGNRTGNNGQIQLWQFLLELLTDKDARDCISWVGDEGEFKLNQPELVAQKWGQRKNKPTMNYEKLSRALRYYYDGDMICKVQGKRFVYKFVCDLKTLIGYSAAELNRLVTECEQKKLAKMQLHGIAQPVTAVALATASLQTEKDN
In short: as §1

[4] = biological target: T4, ERG (Homo sapiens, UniProt P11308 1-479)
T4 sequence: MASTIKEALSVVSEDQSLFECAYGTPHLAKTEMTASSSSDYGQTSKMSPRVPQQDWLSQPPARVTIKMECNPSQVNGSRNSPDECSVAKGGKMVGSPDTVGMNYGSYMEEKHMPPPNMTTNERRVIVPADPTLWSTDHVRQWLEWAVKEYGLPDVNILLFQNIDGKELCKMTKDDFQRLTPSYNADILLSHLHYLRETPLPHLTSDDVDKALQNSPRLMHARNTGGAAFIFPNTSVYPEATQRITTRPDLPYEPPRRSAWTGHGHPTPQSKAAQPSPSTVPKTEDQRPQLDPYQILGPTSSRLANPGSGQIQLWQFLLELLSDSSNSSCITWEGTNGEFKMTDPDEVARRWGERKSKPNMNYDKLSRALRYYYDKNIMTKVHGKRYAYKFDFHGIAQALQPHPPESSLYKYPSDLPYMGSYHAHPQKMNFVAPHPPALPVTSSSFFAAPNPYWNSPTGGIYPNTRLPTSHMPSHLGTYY
In short: as §1

[5] = biological target: ELF1 (Homo sapiens, UniProt P32519 1-619)
ELF1, sequence (P32519 whole entry): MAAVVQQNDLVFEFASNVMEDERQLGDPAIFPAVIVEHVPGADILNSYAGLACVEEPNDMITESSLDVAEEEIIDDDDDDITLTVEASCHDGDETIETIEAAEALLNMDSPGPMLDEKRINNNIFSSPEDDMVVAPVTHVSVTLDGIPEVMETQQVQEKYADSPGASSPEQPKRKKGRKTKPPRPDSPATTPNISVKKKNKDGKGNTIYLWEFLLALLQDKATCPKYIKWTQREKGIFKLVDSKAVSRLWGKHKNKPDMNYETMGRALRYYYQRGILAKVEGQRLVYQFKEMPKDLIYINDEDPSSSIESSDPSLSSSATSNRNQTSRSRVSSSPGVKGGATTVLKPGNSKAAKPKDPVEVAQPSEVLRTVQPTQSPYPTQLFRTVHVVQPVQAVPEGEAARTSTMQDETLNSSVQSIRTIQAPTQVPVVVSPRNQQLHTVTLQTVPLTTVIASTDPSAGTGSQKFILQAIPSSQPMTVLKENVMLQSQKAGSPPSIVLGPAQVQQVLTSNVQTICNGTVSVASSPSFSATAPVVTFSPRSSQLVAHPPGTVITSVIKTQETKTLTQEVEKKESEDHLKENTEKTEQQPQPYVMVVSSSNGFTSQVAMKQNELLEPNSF
In short: as §1

[6] = biological target: T5, EHF (Homo sapiens, UniProt Q9NZC4 1-300)
T5 sequence: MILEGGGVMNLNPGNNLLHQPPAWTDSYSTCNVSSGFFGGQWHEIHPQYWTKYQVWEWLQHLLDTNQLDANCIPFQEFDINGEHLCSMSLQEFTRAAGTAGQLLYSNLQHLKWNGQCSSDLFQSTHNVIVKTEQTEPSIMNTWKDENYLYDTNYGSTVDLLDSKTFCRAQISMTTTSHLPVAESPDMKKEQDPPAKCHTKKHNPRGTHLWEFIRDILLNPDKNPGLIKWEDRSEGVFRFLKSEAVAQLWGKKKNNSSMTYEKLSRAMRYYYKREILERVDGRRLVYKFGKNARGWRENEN
In short: as §1

[7] = biological target: SPI1 (Homo sapiens, UniProt P17947 1-270)
In short: as §1

[8] = biological target: SPIB (Homo sapiens, UniProt Q01892 1-262)
SPIB, sequence (Q01892 whole entry): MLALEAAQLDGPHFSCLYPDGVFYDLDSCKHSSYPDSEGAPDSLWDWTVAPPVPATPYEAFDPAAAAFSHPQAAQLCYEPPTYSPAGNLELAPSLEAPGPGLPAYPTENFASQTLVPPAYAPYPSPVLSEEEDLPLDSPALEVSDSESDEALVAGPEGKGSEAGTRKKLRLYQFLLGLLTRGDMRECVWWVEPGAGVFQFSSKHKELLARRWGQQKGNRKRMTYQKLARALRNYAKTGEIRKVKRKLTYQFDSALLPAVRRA
In short: as §1

[9] = biological target: T6, ELK3 (Homo sapiens, UniProt P41970 1-407)
T6 sequence: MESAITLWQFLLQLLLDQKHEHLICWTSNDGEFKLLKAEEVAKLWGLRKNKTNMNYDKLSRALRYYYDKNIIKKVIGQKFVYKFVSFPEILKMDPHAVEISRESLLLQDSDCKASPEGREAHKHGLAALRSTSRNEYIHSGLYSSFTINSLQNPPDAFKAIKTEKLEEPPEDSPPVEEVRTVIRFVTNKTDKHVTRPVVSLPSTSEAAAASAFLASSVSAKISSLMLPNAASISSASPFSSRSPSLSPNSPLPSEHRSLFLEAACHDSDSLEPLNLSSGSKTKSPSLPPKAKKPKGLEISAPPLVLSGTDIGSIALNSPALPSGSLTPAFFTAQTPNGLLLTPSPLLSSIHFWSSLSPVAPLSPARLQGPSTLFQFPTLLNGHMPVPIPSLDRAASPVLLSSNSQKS
In short: as §1

TACCTT
binding signal [1]: 1.36 fold enrichment (6-mer frequency, TF over GST control)
binding signal [2]: 1.33 fold enrichment (6-mer frequency, TF over GST control)
binding signal [3]: 1.36 fold enrichment (6-mer frequency, TF over GST control)
binding signal [4]: 1.42 fold enrichment (6-mer frequency, TF over GST control)
binding signal [5]: 1.3 fold enrichment (6-mer frequency, TF over GST control)
binding signal [6]: 1.47 fold enrichment (6-mer frequency, TF over GST control)
binding signal [7]: 1.33 fold enrichment (6-mer frequency, TF over GST control)
binding signal [8]: 1.42 fold enrichment (6-mer frequency, TF over GST control)
binding signal [9]: 1.23 fold enrichment (6-mer frequency, TF over GST control)
